Compounds with a hit are over-represented: about 1% of the library has one in this group of screens.
SNCA expr inh: inhibitors of alpha-synuclein (SNCA) gene expression; Potency, µM (doses to about 57.2 µM), most hits filed as inhibitors; hit rate 0.17% among 140,000; AID 1671194; HEK-293 SNCA-luciferase knock-in, luminescence, 24 h; note: nearly all actives have a fitted effect of over 45% in size
HEK293 viab: cell viability loss counter-screen | hit rate 0.12% among 150,000 | Potency, µM (top dose mostly 57.1 µM), actives largely listed as cytotoxic | HEK-293-SNCA-luc viability, GF-AFC fluorescence, 24 h | AID 1671193; note: nearly all actives have a fitted effect of over 30% in size
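HEK-293-SNCA-luc cells (1500/well) plated 24 h, then exposed 24 h to a dilution series; GF-AFC added 30 min at 37C, fluorescence 405/540 nm; normalised to medium-only and DMSO wells, Hill fit.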
IP6K1 inh: inhibitors of human IP6K1. Q92551. IP6K1 kinase, ADP-Glo luminescence, 2 h; active compounds read low. activity change, % (series mostly up to about 58 µM). hit rate 0.81% among 140,000. AID 1645851; in the data active = activity change below about -25%
Target sequence (Q92551 whole entry, looked up): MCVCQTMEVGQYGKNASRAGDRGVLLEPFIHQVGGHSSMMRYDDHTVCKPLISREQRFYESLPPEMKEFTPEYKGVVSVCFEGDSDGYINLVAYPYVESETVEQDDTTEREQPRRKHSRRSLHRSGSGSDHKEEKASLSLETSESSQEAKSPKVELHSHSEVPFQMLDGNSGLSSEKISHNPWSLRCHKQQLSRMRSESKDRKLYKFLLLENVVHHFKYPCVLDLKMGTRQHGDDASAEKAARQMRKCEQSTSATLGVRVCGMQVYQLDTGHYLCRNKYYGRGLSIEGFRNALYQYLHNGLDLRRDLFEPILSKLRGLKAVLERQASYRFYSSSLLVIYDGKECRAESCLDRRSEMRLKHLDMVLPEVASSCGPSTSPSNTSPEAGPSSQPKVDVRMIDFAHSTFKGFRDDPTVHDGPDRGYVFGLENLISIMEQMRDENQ
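ADP-Glo luminescence measures ADP made by human IP6K1 during a 2 h RT reaction with ATP/IP6 (mix at 1.3 mM/130 uM); top library doses 57.5 and 19.1 uM final.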
GPT2 inhibitor: GPT2 alanine aminotransferase inhibition; hit rate 0.25% among 100,000; Q8TD30; Potency, µM (highest dose often 57.7 µM), usual class: inhibitors; Recombinant GPT2, coupled pyruvate oxidase/HRP Amplex Red fluorescence; AID 1671188; note: nearly all actives have a fitted effect of over 60% in size
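Fluorescence read-out: pyruvate from GPT2 turnover coupled to pyruvate oxidase, HRP and Amplex Red (0.2mM ThPP, 0.2U/mL PO and HRP, 50uM Amplex final). Substrates 250uM a-KG, 2mM L-alanine; enzyme 10ng/uL; 30 min RT.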
IP6K1 inh cnf: confirmation of human IP6K1 inhibitors; shares compounds with IP6K1 inh; recombinant IP6K1 kinase, ADP-Glo luminescence, 2 h; Potency, µM (highest dose often 49 µM), usual class: inhibitors; hit rate 13% among 1,200; AID 1645852; note: nearly all actives have a fitted effect of over 65% in size
GPT2 inh cnf: human alanine aminotransferase 2 inhibition, confirmatory. shares compounds with GPT2 inhibitor. GPT2 enzyme, coupled Amplex Red pyruvate fluorescence. Potency, µM, most hits filed as inhibitors. hit rate 90% among 95
Large screens that a line does not name were inactive (follow-up assays come after a bar, where shown); ! = not confirmed by another sample. Unless noted, calls come from the whole dose curve; as a rule, active = well fitted curve in the direction sought with a large enough effect; inconclusive = small, poorly fitted or top-dose-only effect, or another doubt; inactive = no such curve, though single readings can be large; an effect the other way counts as inactive or inconclusive.

O=C1CCCN1CC1CCN(C(=O)c2ccc(N3CCC(CO)C3)nc2)CC1 (stereo unspecified)	none
CN(C)c1ccc2c(c1)CN(C(=O)c1cnn(C)c1)CCO2	GPT2 inhibitor 1µM | GPT2 inh cnf 0.685
CCCCOc1c(C(=O)c2c(F)cc(C)cc2F)cnc2n[nH]cc12	SNCA expr inh inconclusive
Cc1ccc(NC(=O)c2nc(S(C)(=O)=O)ncc2N(Cc2ccco2)Cc2cccs2)cc1C	HEK293 viab inconclusive (no result: GPT2 inhibitor)
CN1CC(=O)N(C2CCCNC2)Cc2c1ncnc2N1CCC(N)CC1 (stereo unspecified)	none
CCNc1nc2c(s1)C(c1cccc(F)c1)CC(=O)N2 (stereo unspecified)	IP6K1 inh -71, GPT2 inhibitor inconclusive | IP6K1 inh cnf 16µM
CCn1cc(-c2ccc(F)cc2)cc1C(=O)N1CCCCCC1	none
CCc1cccc(C)c1NC(=O)CN1CCN(Cc2ccccc2Cl)S1(=O)=O	none (no result: GPT2 inhibitor)
O=C(c1ccccc1F)N1CCC(C(=O)N2CCC(N3CCCC3=O)CC2)CC1	GPT2 inhibitor inconclusive
CCOC(=O)[C@H]1[C@@H](O)C(=O)N(Cc2ccccc2)C12CCN(C(=O)Cc1ccccc1)CC2	none (no result: SNCA expr inh, HEK293 viab, GPT2 inhibitor)
CCCc1noc(-c2ccn3c(CNC(=O)c4cccc(Cl)c4)nnc3c2)n1	SNCA expr inh inconclusive
CCC(=O)N1CCc2cc(Br)cc(S(=O)(=O)N(CC)Cc3ccccc3)c21	IP6K1 inh -26.6 (no result: GPT2 inhibitor) | IP6K1 inh cnf inactive
COc1cc(O)cc(/C=C/c2cccc(O)c2)c1	IP6K1 inh -45 (no result: SNCA expr inh) | IP6K1 inh cnf inconclusive
COc1ccc(NC(=O)c2nnn(Cc3ccccc3C)c2N)c(OC)c1	SNCA expr inh inconclusive, IP6K1 inh -26.6 (no result: GPT2 inhibitor) | IP6K1 inh cnf inactive
CCOC(=O)C(CC)Sc1c(CC)cnc2c1c(=O)n(C)c(=O)n2C (stereo unspecified)	none (no result: GPT2 inhibitor)
CCN(CC)C(=O)[C@@H](C)C1CC[C@@]2(C)Cc3sc(Nc4c(Cl)cccc4Cl)nc3[C@@H](C)[C@@H]2[C@H]1O (stereo partly specified)	SNCA expr inh inconclusive, GPT2 inhibitor inconclusive
CC(=O)Nc1ccc(Nc2ncnc3c2cnn3C)cc1	none (no result: GPT2 inhibitor)
CCCCCn1c(CCCNC(=O)c2ccc(Cl)cc2)nc2ccccc21	IP6K1 inh -39.4 (no result: GPT2 inhibitor) | IP6K1 inh cnf inactive
N=c1c2c(-c3ccccc3)cn(Cc3ccccc3)c2ncn1CCCO	none (no result: SNCA expr inh, HEK293 viab, IP6K1 inh, GPT2 inhibitor) | IP6K1 inh cnf inactive
CCc1cccc(NC(=O)c2sc3nc[nH]c(=O)c3c2C)c1	none (no result: GPT2 inhibitor)
C[C@@]12C(=O)N(CC3CC3)c3ccccc3[C@@H]1[C@@H](C(N)=O)CN2C(=O)c1ccc(F)cc1	none
COc1cccc(CN2CCCN(Cc3ccncc3)C(c3ccccc3)CC(=O)NCC2)c1 (stereo unspecified)	SNCA expr inh inconclusive
O=C(Nc1ncc([N+](=O)[O-])s1)c1ccccc1O	HEK293 viab inconclusive, IP6K1 inh -31 (no result: SNCA expr inh) | IP6K1 inh cnf inconclusive
O=C(NCC1CCCCC1)C1CCN(c2nccc(Nc3ccccc3Cl)n2)CC1	SNCA expr inh inconclusive
CCOc1cc(Br)c(C2C(C(=O)OC)=C(C)NC3=C2C(=O)c2ccccc23)cc1OCC (stereo unspecified)	IP6K1 inh -32 (no result: GPT2 inhibitor) | IP6K1 inh cnf inactive
COc1ccccc1NC(=O)C1=C(C)Nc2nc3ccccc3n2C1c1cccc(Br)c1 (stereo unspecified)	IP6K1 inh -26.0 (no result: GPT2 inhibitor) | IP6K1 inh cnf inactive
O=C(Cc1c[nH]c2ncc(-c3cccc(F)c3)cc12)NCc1cccnc1	none
Cn1c(CCC(=O)N2CCCOCC2)nc2cc(S(=O)(=O)N3CCCC3)ccc21	IP6K1 inh -31 | IP6K1 inh cnf inactive
O=C1CC2(CCN(C(=O)C3CCCN(C(=O)c4ccccc4)C3)CC2)Oc2ccccc2N1 (stereo unspecified)	GPT2 inhibitor inconclusive
CN(C)c1ccc(Nc2nc(N)n(C(=O)c3c(F)cccc3F)n2)cc1	IP6K1 inh -51.0, GPT2 inhibitor 3.16µM | IP6K1 inh cnf 10.3µM | GPT2 inh cnf 1.22
COc1ccc2c(c1)CCCN2C1CNC1	GPT2 inhibitor inconclusive
Cc1cc(C(=O)NC2CC(c3nnc(CN(C)C)n3C)C2)c2c(C)noc2n1 (stereo unspecified)	IP6K1 inh -28.5 | IP6K1 inh cnf inactive
COc1ccc(CN2C[C@H]3CN(Cc4cnn(C)c4)CCN3C2=O)cc1	IP6K1 inh -30.1 | IP6K1 inh cnf inconclusive
c1cnc2nc(-c3c[nH]c4ncccc34)[nH]c2c1	IP6K1 inh -43.7! | IP6K1 inh cnf inconclusive
COc1cccc(C(=O)N2CC(=O)Nc3ccc(C)cc3C2c2ccc(F)cc2)c1OC (stereo unspecified)	IP6K1 inh -25 (no result: GPT2 inhibitor) | IP6K1 inh cnf inactive
COC(=O)CSc1nc2c(cnn2-c2ccc(F)cc2)c(=O)[nH]1	IP6K1 inh -31.7 (no result: GPT2 inhibitor) | IP6K1 inh cnf inconclusive
CCN(CC)c1ccc(NC(=O)CCn2ccn3nc4c(c3c2=O)CCCC4)c(C)c1	HEK293 viab inconclusive, GPT2 inhibitor inconclusive | GPT2 inh cnf 1.72
CCOC(=O)N1CCC(=O)N(C)C[C@H]2COc3ccc(C)cc3[C@H]21	none (no result: SNCA expr inh, HEK293 viab, GPT2 inhibitor)
CCOc1ccccc1NC(=O)Cn1c(N2CCN(c3ccccc3)CC2)nc(C)cc1=O	none
CCOc1ccc2oc(=O)cc(CN3CCN(C(=O)c4cccc(Cl)c4)CC3)c2c1	SNCA expr inh inconclusive, IP6K1 inh -28.5 (no result: GPT2 inhibitor) | IP6K1 inh cnf inactive
CN(C)c1ccc(C(=O)N2CCc3cn(C)c4cccc(c34)C2)cc1	none
O=c1ccc2ccc(O)c(O)c2o1	HEK293 viab inconclusive, GPT2 inhibitor inconclusive (no result: IP6K1 inh)
COc1ccc(OC)c(CN2CCN(S(=O)(=O)c3ccccc3)CC2)c1	none (no result: GPT2 inhibitor)
COc1cccc(N2C(=O)NC(=NC3CCCCC3)C23CCCN(CC2CCCCC2)C3)c1 (stereo unspecified)	SNCA expr inh inconclusive, HEK293 viab inconclusive, IP6K1 inh -26 | IP6K1 inh cnf inconclusive
N#Cc1c(O)c2c(-c3ccc(-c4ccccc4O)cc3)csc2[nH]c1=O	IP6K1 inh -46 | IP6K1 inh cnf inconclusive
Cc1cnc(Nc2ccc(F)cc2Cl)nc1-c1c[nH]c(C(=O)NC(CO)c2cccc(Cl)c2)c1 (stereo unspecified)	IP6K1 inh -42.1, GPT2 inhibitor 7.08µM (no result: SNCA expr inh) | IP6K1 inh cnf 9.2µM | GPT2 inh cnf 3.43
O=Cc1ccc(O)c(O)c1O	IP6K1 inh -33 | IP6K1 inh cnf inconclusive
CCCS(=O)(=O)Nc1ccc(F)c(C(=O)c2c[nH]c3ncc(Cl)cc23)c1F	SNCA expr inh 12.1µM, HEK293 viab inconclusive, IP6K1 inh -31.1 | IP6K1 inh cnf inconclusive
Cc1ccc(C)c(NC(=O)CSc2ncc(S(=O)(=O)c3ccc(C)c(Cl)c3)c(=O)[nH]2)c1	none (no result: GPT2 inhibitor)
c1ccc(C2=Nn3c(nnc3-c3ccncc3)SC2)cc1	none (no result: SNCA expr inh, HEK293 viab, IP6K1 inh, GPT2 inhibitor) | IP6K1 inh cnf inactive
c1ccc(-c2cnc(Nc3ccc(OCCN4CCCC4)cc3)s2)cc1	GPT2 inhibitor inconclusive (no result: SNCA expr inh)

Screening data (PubChem)
